PubChem BioAssay (EPA / NIEHS)
Activity calls are given as the source filed them. Rule for the calls: active = hit-call score of the fitted dose curve at least 0.9, where 1 is the maximum; inactive = score below 0.9.

Tests used:
[1] = target: Transcription factor E2F1 (Homo sapiens) (UniProt Q01094); test: ATG_E2F_CIS: Attagene CIS-FACTORIAL HepG2 Assay for human E2F Transcription Factor 1 (AID 2282935); settings: HepG2 Attagene cis-reporter, E2F reporter RNA transcripts; actives raise or lower the signal
Chain of Transcription factor E2F1 (Homo sapiens) (Q01094 whole entry, looked up): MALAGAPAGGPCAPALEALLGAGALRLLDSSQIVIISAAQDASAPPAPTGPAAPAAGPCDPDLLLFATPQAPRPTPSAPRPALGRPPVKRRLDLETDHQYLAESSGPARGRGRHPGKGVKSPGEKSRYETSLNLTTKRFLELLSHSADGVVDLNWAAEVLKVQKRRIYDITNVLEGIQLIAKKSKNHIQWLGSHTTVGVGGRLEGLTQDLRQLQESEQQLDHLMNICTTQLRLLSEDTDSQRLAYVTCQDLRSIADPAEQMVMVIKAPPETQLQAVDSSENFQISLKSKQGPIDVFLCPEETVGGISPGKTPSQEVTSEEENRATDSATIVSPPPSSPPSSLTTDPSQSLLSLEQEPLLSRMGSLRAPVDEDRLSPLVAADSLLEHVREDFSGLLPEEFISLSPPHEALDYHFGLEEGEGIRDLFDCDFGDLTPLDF
Summary of the method: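 Endogenous E2F1 activity read through cis-promoter reporter units transfected into HepG2. After 24 h compound treatment, reporter mRNA measured by RT-PCR, HpaI digestion and capillary electrophoresis. Bidirectional fit versus DMSO.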

[2] = ATG_E_Box_CIS: Attagene CIS-FACTORIAL HepG2 Assay for human Enhancer Box (E-box) (AID 2282936); settings: HepG2 E-box cis-reporter transcription, actives raise or lower the signal
Summary of the method: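 HepG2 cells transiently transfected with multiplexed cis-element reporter units, dosed 24 h; reporter mRNA quantified by RT-PCR, 6-FAM labelling, HpaI digestion and capillary electrophoresis. E-box (USF1) signal fitted bidirectionally vs DMSO.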

[3] = ATG_M_61_CIS: Attagene CIS-FACTORIAL HepG2 Assay for M61 Transcription Factor (Internal Marker) (AID 2282937); settings: HepG2 Attagene CIS-FACTORIAL M61 internal marker reporter; actives raise or lower the signal
Summary of the method: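 HepG2 cells transiently transfected with cis-element-driven multiple reporter transcription units, dosed for 24 h. Reporter mRNA measured by RT-PCR, 6-FAM primer-extension labelling, HpaI digestion and capillary electrophoresis; bidirectional fit versus DMSO baseline.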

[4] = ATG_EGR_CIS: Attagene CIS-FACTORIAL HepG2 Assay for human Early Growth Response 1 (EGR1) (AID 2282938); settings: HepG2 Attagene CIS-FACTORIAL EGR reporter mRNA; actives raise or lower the signal
Summary of the method: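 HepG2 cells transiently transfected with cis-promoter-driven multiplexed reporter transcription units; reporter mRNA measured 24 h after compound dosing by RT-PCR, 6-FAM primer extension, HpaI digestion and capillary electrophoresis. Bidirectional fit versus DMSO baseline.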

[5] = ATG_M_19_CIS: Attagene CIS-FACTORIAL HepG2 Assay for M19 Transcription Factor (Internal Marker) (AID 2282939); settings: HepG2 Attagene CIS-FACTORIAL M19 internal marker reporter; actives raise or lower the signal
Summary of the method: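 In this multiplexed cell assay, transiently transfected HepG2 reporter units report endogenous transcription-factor activity; after 24 hours of treatment, labelled reporter cDNA fragments are quantified by capillary electrophoresis and fitted bidirectionally against DMSO.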

[6] = ATG_ERE_CIS: Attagene CIS-FACTORIAL HepG2 Assay for Estrogen Response Element (ERE) (AID 2282940); settings: HepG2 ERE cis-reporter, Attagene RNA transcript; actives raise or lower the signal
Summary of the method: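 Measuring endogenous transcription factor output, the assay doses transfected HepG2 cells for 24 hours and quantifies reporter transcripts by fluorescent RT-PCR and capillary electrophoresis, with DMSO as baseline.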

[7] = ATG_Ets_CIS: Attagene CIS-FACTORIAL HepG2 Assay for human Erythroblast Transformation Specific (ETS) (AID 2282941); settings: HepG2 ETS cis-reporter transcription, actives raise or lower the signal
Summary of the method: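 HepG2 cells transfected with multiple cis-regulated reporter units measuring endogenous ETS-driven transcription, 24 h after dosing. Reporter mRNA quantified by RT-PCR with capillary electrophoresis; bidirectional fit relative to DMSO.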

[8] = target: Hepatocyte nuclear factor 3-beta (Homo sapiens) (UniProt Q9Y261); test: ATG_FoxA2_CIS: Attagene CIS-FACTORIAL HepG2 Assay for human Forkhead box A2 (FOXA2) (AID 2282942); settings: HepG2 cis-reporter transcription factor activity, 24 h; actives raise or lower the signal
Chain of Hepatocyte nuclear factor 3-beta (Homo sapiens) (Q9Y261 whole entry, looked up): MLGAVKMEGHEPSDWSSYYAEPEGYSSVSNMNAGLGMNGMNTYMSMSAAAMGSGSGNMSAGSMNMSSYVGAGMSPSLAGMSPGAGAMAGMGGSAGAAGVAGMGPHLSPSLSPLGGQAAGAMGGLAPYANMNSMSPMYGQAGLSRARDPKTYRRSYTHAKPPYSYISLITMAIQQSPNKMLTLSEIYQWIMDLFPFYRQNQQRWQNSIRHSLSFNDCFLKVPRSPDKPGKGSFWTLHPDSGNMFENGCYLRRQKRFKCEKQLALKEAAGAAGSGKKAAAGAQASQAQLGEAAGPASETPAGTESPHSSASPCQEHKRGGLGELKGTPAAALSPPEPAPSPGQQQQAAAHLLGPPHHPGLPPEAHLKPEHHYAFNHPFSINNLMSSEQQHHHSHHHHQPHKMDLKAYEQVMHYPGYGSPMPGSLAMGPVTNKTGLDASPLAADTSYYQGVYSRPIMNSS
Summary of the method: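 HepG2 cells transiently transfected with multiple cis-regulated reporter transcription units, dosed for 24 h. Reporter mRNA measured by RT-PCR, 6-FAM labelling, HpaI digestion and capillary electrophoresis; bidirectional fitting against DMSO baseline.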

[9] = ATG_FoxO_CIS: Attagene CIS-FACTORIAL HepG2 Assay for human Forkhead box O (FoxO) (AID 2282943); settings: HepG2 Attagene cis-reporter, FoxO element, mRNA; actives raise or lower the signal
Summary of the method: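 HepG2 cells transiently transfected with cis-element-driven reporter units report endogenous FoxO activity. After 24 h chemical exposure, reporter mRNA quantified by RT-PCR, fluorescent labeling, HpaI digestion and capillary electrophoresis; bidirectional fit versus DMSO.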

[10] = ATG_GATA_CIS: Attagene CIS-FACTORIAL HepG2 Assay for human GATA Binding Protein (AID 2282944); settings: HepG2 GATA cis-element reporter, Attagene multiplex mRNA; actives raise or lower the signal
Summary of the method: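 Measures endogenous transcription factor-driven reporter mRNA in HepG2 cells transiently carrying cis-regulated constructs. 24 h dosing; RNA via oligo(dT) reverse transcription, PCR, HpaI digestion, capillary electrophoresis; fitted relative to DMSO.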

[11] = ATG_GLI_CIS: Attagene CIS-FACTORIAL HepG2 Assay for human Zinc Finger Protein GLI1 (AID 2282945); settings: HepG2, Attagene cis-factorial reporter mRNA, GLI element; actives raise or lower the signal
Summary of the method: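 Transiently transfected HepG2 cells report endogenous transcription factor activity via cis-element-driven reporter units. After 24 h compound exposure, reporter mRNA was measured by RT-PCR with capillary electrophoresis; bidirectional fitting against DMSO baseline.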

[12] = target: Bile acid receptor (Homo sapiens) (UniProt Q96RI1); test: ATG_IR1_CIS: Attagene CIS-FACTORIAL HepG2 Assay for human Nuclear Receptor Subfamily 1 Group H Member 4 (NR1H4), IR1 submotif (AID 2282946); settings: IR1 reporter transcription, actives raise or lower the signal
Chain of Bile acid receptor (Homo sapiens) (Q96RI1 whole entry, looked up): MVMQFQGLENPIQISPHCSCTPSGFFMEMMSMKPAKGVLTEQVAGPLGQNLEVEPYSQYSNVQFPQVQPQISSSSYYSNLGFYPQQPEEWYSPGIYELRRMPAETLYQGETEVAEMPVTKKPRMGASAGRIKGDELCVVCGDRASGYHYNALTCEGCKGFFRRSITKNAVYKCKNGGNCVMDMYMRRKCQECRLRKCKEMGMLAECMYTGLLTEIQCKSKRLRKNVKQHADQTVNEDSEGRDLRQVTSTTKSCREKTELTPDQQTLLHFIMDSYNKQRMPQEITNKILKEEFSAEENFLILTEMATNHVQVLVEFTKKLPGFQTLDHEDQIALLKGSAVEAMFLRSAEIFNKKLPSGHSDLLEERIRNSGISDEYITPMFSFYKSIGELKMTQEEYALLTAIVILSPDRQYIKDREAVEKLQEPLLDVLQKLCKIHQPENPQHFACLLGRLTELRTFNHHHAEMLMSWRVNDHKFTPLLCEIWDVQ
Summary of the method: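 HepG2 cells transiently transfected with multiple cis-promoter-driven reporter units to measure endogenous transcription factor activity; 24 h exposure. Reporter mRNA read by RT-PCR, FAM labelling, HpaI digestion and capillary electrophoresis. Bidirectional fit versus DMSO.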

[13] = ATG_GRE_CIS: Attagene CIS-FACTORIAL HepG2 Assay for human Glucocorticoid Response Elements (GRE) (AID 2282947); settings: HepG2 GRE cis-reporter, Attagene multiplex mRNA; actives raise or lower the signal
Summary of the method: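 Transiently transfected HepG2 cells carrying GRE cis-reporter units (endogenous TF activity) dosed 24 h; reporter mRNA quantified by RT-PCR, 6-FAM labelling, HpaI digestion and capillary electrophoresis. Bidirectional fit versus DMSO baseline.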

[14] = ATG_ISRE_CIS: Attagene CIS-FACTORIAL HepG2 Assay for human Interferon Regulatory Factor 1 (IRF1) binding to an Interferon-Stimulated Response Element (ISRE) (AID 2282948); settings: HepG2 ISRE cis-reporter (Attagene), mRNA transcription readout; actives raise or lower the signal
Summary of the method: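 Transiently transfected HepG2 cells carrying cis-element reporter units, dosed 24 hours. Reporter mRNA quantified by RT-PCR, fluorescent primer extension, HpaI digestion and capillary electrophoresis. Bidirectional fitting relative to DMSO.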

[15] = ATG_M_32_CIS: Attagene CIS-FACTORIAL HepG2 Assay for M32 Transcription Factor (Internal Marker) (AID 2282949); settings: HepG2 Attagene cis-factorial M32 reporter, mRNA; actives raise or lower the signal;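 note: background control marker of the multiplexed CIS panel rather than a real target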
Summary of the method: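 HepG2 cells transiently transfected with multiplexed cis-regulated reporter units, dosed 24 h. Reporter mRNA quantified by RT-PCR, 6-FAM labelling, HpaI digestion and capillary electrophoresis; bidirectional fit vs DMSO.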

[16] = ATG_M_06_CIS: Attagene CIS-FACTORIAL HepG2 Assay for M06 Transcription Factor (Internal Marker) (AID 2282950); settings: HepG2 Attagene CIS-FACTORIAL M06 internal marker reporter; actives raise or lower the signal
Summary of the method: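 One of many multiplexed endpoints: HepG2 reporter mRNA after 24 h dosing, detected by RT-PCR and capillary electrophoresis fluorescence; gain or loss of signal analysed against DMSO.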

[17] = target: Hypoxia-inducible factor 1-alpha (Homo sapiens) (UniProt Q16665); test: ATG_HIF1a_CIS: Attagene CIS-FACTORIAL HepG2 Assay for human Hypoxia Inducible Factor 1 (HIF1A) (AID 2282951); settings: HepG2 Attagene cis-factorial HIF1a reporter transcription; actives raise or lower the signal
Chain of Hypoxia-inducible factor 1-alpha (Homo sapiens) (Q16665 whole entry, looked up): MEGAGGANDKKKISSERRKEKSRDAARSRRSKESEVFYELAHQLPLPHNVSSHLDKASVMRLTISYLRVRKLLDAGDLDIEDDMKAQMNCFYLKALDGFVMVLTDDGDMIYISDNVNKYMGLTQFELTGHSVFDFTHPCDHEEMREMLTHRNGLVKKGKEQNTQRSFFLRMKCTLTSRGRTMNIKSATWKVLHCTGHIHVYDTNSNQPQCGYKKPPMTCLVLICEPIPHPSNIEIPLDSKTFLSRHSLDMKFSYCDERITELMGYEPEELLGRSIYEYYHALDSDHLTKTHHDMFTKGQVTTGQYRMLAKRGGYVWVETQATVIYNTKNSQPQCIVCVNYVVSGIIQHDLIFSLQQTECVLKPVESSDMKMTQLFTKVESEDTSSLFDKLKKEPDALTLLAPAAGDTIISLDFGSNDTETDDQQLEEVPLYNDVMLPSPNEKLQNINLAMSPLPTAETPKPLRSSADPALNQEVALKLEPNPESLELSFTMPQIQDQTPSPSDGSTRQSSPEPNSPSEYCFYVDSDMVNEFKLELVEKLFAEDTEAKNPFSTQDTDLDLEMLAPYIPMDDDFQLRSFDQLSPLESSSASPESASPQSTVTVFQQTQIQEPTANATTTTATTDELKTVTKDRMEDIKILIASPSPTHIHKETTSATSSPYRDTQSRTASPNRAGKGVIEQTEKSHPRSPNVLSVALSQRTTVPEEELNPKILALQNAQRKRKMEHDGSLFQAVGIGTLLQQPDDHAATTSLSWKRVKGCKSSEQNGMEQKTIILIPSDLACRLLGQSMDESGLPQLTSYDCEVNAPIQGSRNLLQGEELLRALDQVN
Summary of the method: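 HepG2 cells transiently transfected with multiplexed cis-promoter reporter units; reporter mRNA read 24 h after dosing by RT-PCR, 6-FAM primer-extension labelling, HpaI digestion and capillary electrophoresis. Bidirectional fit versus DMSO baseline.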

[18] = target: Hepatocyte nuclear factor 6 (Homo sapiens) (UniProt Q9UBC0); test: ATG_HNF6_CIS: Attagene CIS-FACTORIAL HepG2 Assay for human Hepatocyte Nuclear Factor 6 (HNF6) (AID 2282952); settings: HepG2 Attagene cis-factorial HNF6 reporter transcription; actives raise or lower the signal
Chain of Hepatocyte nuclear factor 6 (Homo sapiens) (Q9UBC0 whole entry, looked up): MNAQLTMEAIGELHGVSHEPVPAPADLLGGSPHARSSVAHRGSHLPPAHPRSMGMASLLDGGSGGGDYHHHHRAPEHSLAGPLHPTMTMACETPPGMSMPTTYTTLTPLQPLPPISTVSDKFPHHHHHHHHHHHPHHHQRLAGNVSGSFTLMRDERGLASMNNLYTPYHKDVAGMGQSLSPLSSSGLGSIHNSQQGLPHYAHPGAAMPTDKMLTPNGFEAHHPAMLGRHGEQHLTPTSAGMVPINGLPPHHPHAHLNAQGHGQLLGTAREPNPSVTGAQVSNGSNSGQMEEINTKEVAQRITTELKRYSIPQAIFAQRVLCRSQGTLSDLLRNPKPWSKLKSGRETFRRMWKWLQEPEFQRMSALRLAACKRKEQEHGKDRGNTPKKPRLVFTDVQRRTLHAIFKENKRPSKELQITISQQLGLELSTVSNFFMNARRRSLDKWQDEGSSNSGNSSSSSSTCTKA
Summary of the method: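 HepG2, transient MRTU transfection (cis promoters); 24 h chemical exposure; total RNA → oligo(dT) RT → PCR → 6-FAM labelling → HpaI cut → CE; bidirectional fit vs DMSO.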

[19] = target: Heat shock factor protein 1 (Homo sapiens) (UniProt Q00613); test: ATG_HSE_CIS: Attagene CIS-FACTORIAL HepG2 Assay for human Heat Shock Transcription Factor 1 (HSE) (AID 2282953); settings: HepG2 HSE cis-reporter, Attagene RNA transcription; actives raise or lower the signal
Chain of Heat shock factor protein 1 (Homo sapiens) (Q00613 whole entry, looked up): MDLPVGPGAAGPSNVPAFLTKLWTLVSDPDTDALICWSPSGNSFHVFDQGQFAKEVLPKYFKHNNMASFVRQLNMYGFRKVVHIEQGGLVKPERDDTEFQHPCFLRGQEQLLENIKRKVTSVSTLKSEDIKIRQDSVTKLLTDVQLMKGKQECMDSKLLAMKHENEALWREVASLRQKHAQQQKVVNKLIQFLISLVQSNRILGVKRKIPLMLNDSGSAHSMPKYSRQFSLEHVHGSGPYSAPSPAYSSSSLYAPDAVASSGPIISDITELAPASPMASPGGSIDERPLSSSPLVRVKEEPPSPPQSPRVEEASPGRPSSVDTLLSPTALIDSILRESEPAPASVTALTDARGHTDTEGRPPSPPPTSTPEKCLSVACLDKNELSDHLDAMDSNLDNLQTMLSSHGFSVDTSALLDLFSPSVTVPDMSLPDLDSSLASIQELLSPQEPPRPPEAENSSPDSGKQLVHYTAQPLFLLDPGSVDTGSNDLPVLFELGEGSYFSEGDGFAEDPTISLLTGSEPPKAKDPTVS
Summary of the method: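 Using HepG2 with transfected cis-driven reporter constructs, compound effects on endogenous factor activity are scored as reporter mRNA change at 24 h. Detection: RT-PCR, HpaI digestion, capillary electrophoresis; bidirectional fitting to DMSO.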

[20] = ATG_MRE_CIS: Attagene CIS-FACTORIAL HepG2 Assay for human Metal Responsive Element (MRE) (AID 2282954); settings: HepG2 MRE cis-reporter transcription, Attagene multiplex; actives raise or lower the signal
Summary of the method: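 HepG2 cells transiently transfected with cis-element-driven reporter units; mRNA measured 24 h after dosing. Reporter transcripts quantified by RT-PCR, FAM labelling, HpaI digestion and capillary electrophoresis; bidirectional fit versus DMSO.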

Measured: AC50

Cc1ccc([N+](=O)[O-])c(C)c1
inactive: all assays above

Nc1cccnc1N
not listed: [18]
inactive: all other assays above

CC(C)CCCC(C)CCO (centres undefined)
inactive: all assays above

CN(C)C(C)(C)CO
inactive: all assays above

N#Cc1ccccc1O
inactive: all assays above

NCC(F)(F)C(F)(F)C(F)(F)C(F)(F)C(F)(F)C(F)(F)F
inactive: all assays above

C=CC(=O)OCC(F)(F)C(F)(F)C(F)(F)C(F)(F)C(F)(F)C(F)(F)C(F)(F)C(F)F
active: [6] 5.14 µM | [14] 150 µM | [19] 218 µM | [20] 231 µM
inactive: all other assays above
